These results are taken from ChEMBL document CHEMBL1157539, “Thousands of chemical starting points for antimalarial lead identification” (Nature, 2010).

The test system of this test is Plasmodium falciparum. The test can be described thus: GSK_TCMDC: Inhibition of Plasmodium falciparum 3D7 in whole red blood cells, using parasite LDH activity as an index of growth. Test compounds present at 2uM. Format: functional.
By Inhibition is commonly meant the relative decrease from the control value, in per cent. Read a low Inhibition as a response near the control. Molecule `CC(C)N(C(=O)CSc1nc2cc(Cl)ccc2c(=O)n1Cc1ccccc1)C(C)C` gave an Inhibition of 100%.

As for `NC1CCN(c2nc(NCCCc3ccc(O)cc3)nc(NCc3ccccc3-c3ccc(C(F)(F)F)cc3)n2)CC1.O=C(O)C(F)(F)F`, the Inhibition was determined as 100%.

Molecule `Cc1cc(N(C)CCN(C)C)nc(Nc2ccc(Br)cc2)n1` had an Inhibition of 97%.

The molecule `Fc1ccc2[nH]c(-c3cccc(-c4ccc(CNCc5ccccc5)cc4)c3)nc2c1.O=C(O)C(F)(F)F` returned an Inhibition of 100%.

Molecule `CN(C)C(C)(C)CN(Cc1ccc(-c2ccc(C(F)(F)F)cc2)cc1)C(=O)Cn1c(CCc2cccc(F)c2F)nc(=O)c2ccccc21.O=C(O)C(O)C(O)C(=O)O` returned an Inhibition of 95%.

Molecule `O=C(O)C(F)(F)F.OCCN1CCN(Cc2ccc(-c3cccc(-c4nc5cc(F)ccc5[nH]4)c3)cc2)CC1` registered an Inhibition of 100%.

The molecule `O=C(Nc1ccc(F)cc1)NC1CCN(c2ccnc3cc(Cl)ccc23)C1.O=C(O)C(F)(F)F` (stereo not drawn) came in with an Inhibition of 100%.

In the case of `COc1ccc(CCN(C)CCCN2CCC(NC(=O)c3cccc4c(=O)c5ccccc5sc34)CC2)cc1OC.O=C(O)C(=O)O`, the Inhibition is reported as 97%.

For `Cc1nc2nc(N)nc(N)c2c(C)c1Cc1ccccc1.Cl`, the Inhibition was 95%.

With `COc1cc(OC)c2c(C)cc(NCCCn3ccnc3)nc2c1`, the Inhibition came to 100%.

For the molecule `O=C(Nc1cccc(-c2csc(-c3nc4ccccc4[nH]3)c2)c1)c1cc(=O)c2ccccc2[nH]1`, the Inhibition was determined as 98%.

`CCCN(CC1CC1)c1nc(C)nc2c(-c3ccccc3)cc(C)cc12` registered an Inhibition of 96%.

`O=C(Nc1cccc(CN2CCCN(CCc3ccccc3)CC2)c1)c1cc2ccccc2s1.O=C(O)C(F)(F)F` displayed an Inhibition of 93%.
